# Source: PubChem BioAssay (NCI)
# Compounds without any hit were thinned out: in the full panel of roughly 83,000, 20% have a hit.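 A percent growth of 40 corresponds to 60% growth inhibition; 0 means no net growth; -100 means all cells died. Active threshold: below 10.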 Values without a mark were called inactive. Activity calls are given as the source filed them.
# Tests used:
# Assay in all cases: NCI-60 one-dose screen, 48 h (100 = growth as untreated, 0 = no growth, -100 = all killed)
# Details in all cases: 10 µM unless noted
# [1] = test system: DU-145 prostate
# [2] = test system: K-562 leukemia
# [3] = test system: MALME-3M melanoma
# [4] = test system: MDA-MB-231 breast
# [5] = test system: RXF 393 renal
# [6] = test system: SF-268 CNS
# [7] = test system: SF-295 CNS
# [8] = test system: SF-539 CNS
# [9] = test system: UACC-257 melanoma
# [10] = test system: M14 melanoma
# [11] = test system: HCT-15 colon
# [12] = test system: HT29 colon
# [13] = test system: SNB-75 CNS
# [14] = test system: SNB-19 CNS
# [15] = test system: U251 CNS
# [16] = test system: PC-3 prostate
# [17] = test system: LOX IMVI melanoma
# [18] = test system: SK-MEL-28 melanoma
# [19] = test system: UACC-62 melanoma
SMILES,growth [1] [%],growth [2],growth [3] [%],growth [4],growth [5] [%],growth [6] [%],growth [7] [%],growth [8],growth [9] [%],growth [10],growth [11],growth [12],growth [13] [%],growth [14],growth [15],growth [16] [%],growth [17],growth [18] [%],growth [19] [%]
Cc1cc(N2CCCCC2)nc(N(CCNc2ccnc3cc(Cl)ccc23)Cc2ccco2)n1,46.4,2.04% (active),40.2,32.9%,33.3,60.7,48.7,30.7%,88,9.4% (active),13.8%,6.61% (active),43.9,-69.9% (active),14.4%,13.9,-12.6% (active),38.9,
COC(=O)C(Cc1ccccc1)n1cc(COc2nc(Cl)nc(Nc3ccc(Cl)cc3)n2)nn1 (centres undefined),81.5,90.6%,89.4,94%,101,97.8,101,97.4%,94.7,91.5%,91%,95.5%,104,98.2%,94.1%,101,,107,93.1
COc1ccc(-c2cc(=O)oc3ccc(Cl)cc23)cc1F,14.7,7.21% (active),103,21.8%,38.7,26.2,20.4,-2.9% (active),47.3,15.3%,11.7%,-5.75% (active),46,23.5%,4.46% (active),11,21.9%,59.5,30.1
Clc1cc(Cl)cc(Nc2ccc3c(OCCCN4CCOCC4)cccc3n2)c1,41.9,-33.9% (active),71,-24.6% (active),53.5,48.4,30.6,48.1%,73.2,0.379% (active),-46.4% (active),-64.5% (active),54.9,31.7%,29.1%,42,-85.4% (active),65.6,14.7
